Holding throughout (test): DAPPL (digital affinity profiling via proximity ligation, sequencing); 10 mM Tris-HCl pH 7.5, 50 mM NaCl, 1 mM DTT, 4% glycerol, room temperature, 30 min; GST-TFs on glutathione beads, 16-mer random dsDNA library, 0.1% formaldehyde crosslink after washing; high values mean tight binding
Holding throughout (settings): protein: recombinant; tags: N-terminal GST; dsDNA, one strand shown

Assay [1] concerns the target T1, ERF (Homo sapiens, UniProt P50548 1-548).
T1 sequence: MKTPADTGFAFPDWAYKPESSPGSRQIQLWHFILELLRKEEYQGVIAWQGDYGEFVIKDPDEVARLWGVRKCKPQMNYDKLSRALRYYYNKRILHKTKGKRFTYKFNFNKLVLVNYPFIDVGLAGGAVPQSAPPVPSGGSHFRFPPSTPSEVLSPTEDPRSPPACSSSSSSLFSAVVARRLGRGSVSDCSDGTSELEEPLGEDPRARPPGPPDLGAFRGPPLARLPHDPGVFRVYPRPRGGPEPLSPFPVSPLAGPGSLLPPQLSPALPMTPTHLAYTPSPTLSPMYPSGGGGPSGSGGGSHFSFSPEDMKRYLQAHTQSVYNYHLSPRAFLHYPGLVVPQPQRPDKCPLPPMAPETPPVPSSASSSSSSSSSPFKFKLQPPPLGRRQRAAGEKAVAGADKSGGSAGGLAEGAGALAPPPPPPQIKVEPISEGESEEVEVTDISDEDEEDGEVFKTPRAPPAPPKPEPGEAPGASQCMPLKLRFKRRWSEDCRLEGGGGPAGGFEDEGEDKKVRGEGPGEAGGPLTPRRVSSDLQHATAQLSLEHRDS
In outline: (§1)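 Each value of binding signal is a hexamer's read frequency for a factor divided by the same hexamer's frequency in the tag-only sample. Barcoded, bead-captured GST fusions of human transcription factors made in yeast were pooled with that sample and incubated with 200 nmole of a random double-stranded 16-mer DNA library in Tris/NaCl/DTT/glycerol buffer at room temperature for 30 min. Washing, 0.1% formaldehyde crosslinking, proximity ligation, PCR and Illumina NextSeq500 sequencing followed.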

For assay [2], the target named is T2, ETV3L (Homo sapiens, UniProt Q6ZN32 1-361).
T2 sequence: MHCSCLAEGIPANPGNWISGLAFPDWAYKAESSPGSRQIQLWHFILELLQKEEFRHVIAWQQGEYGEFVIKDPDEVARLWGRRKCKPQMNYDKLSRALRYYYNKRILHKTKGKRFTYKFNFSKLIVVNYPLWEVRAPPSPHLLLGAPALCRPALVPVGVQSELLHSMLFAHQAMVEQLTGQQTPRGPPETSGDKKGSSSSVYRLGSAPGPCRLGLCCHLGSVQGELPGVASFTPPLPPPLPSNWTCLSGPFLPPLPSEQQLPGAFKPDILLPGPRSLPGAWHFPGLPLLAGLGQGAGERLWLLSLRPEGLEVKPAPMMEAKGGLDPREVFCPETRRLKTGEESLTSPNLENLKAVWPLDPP
An outline of the steps: as §1

Assay [3] concerns the target T3, ETS2 (Homo sapiens, UniProt P15036 1-469).
T3 sequence: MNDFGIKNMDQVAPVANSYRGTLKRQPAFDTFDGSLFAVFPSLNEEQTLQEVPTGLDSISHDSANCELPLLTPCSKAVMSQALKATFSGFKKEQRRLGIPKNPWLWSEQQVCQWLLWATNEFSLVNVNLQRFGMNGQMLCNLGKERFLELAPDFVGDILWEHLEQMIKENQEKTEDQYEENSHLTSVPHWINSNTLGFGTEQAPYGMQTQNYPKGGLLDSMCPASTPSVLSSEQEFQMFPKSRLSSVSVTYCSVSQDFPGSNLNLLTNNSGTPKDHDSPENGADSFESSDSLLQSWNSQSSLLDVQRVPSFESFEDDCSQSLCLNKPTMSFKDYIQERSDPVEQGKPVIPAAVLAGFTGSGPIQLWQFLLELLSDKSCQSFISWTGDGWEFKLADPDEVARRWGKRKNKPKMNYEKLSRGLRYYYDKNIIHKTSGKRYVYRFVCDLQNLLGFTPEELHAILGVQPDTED
An outline of the steps: as §1

For assay [4], the target named is T4, SPDEF (Homo sapiens, UniProt O95238 1-335).
T4 sequence: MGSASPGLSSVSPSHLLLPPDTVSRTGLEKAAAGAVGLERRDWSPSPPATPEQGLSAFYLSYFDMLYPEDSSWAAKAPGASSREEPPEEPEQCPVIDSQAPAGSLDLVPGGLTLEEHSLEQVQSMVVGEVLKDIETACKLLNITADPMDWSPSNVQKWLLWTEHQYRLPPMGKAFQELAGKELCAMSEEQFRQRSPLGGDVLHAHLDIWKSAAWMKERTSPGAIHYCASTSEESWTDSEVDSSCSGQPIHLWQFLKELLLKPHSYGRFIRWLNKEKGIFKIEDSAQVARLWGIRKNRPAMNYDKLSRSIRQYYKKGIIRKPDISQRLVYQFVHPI
An outline of the steps:
as §1

The target in assay [5] is T5, ETV7 (Homo sapiens, UniProt Q9Y603 1-341).
T5 sequence: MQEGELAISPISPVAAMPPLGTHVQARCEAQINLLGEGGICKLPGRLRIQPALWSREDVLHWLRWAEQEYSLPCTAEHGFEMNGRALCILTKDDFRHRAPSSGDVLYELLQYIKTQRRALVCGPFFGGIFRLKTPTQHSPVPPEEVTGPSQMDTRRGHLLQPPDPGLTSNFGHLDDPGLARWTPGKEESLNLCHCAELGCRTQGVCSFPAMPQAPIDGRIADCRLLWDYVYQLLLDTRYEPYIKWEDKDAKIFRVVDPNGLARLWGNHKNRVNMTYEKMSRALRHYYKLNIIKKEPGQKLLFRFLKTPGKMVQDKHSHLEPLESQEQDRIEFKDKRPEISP
An outline of the steps:
as §1

In assay [6] the target is T6, ELF5 (Homo sapiens, UniProt Q9UKW6-2 1-255).
T6 sequence: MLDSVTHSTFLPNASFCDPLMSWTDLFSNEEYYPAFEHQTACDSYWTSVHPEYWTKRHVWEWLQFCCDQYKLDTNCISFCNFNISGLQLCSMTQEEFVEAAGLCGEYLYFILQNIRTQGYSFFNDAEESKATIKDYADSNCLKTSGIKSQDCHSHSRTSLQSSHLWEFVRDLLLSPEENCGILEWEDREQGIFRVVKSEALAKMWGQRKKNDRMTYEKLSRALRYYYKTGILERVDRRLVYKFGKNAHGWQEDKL
In outline:
as §1

In assay [7] the target is T7, ETV3 (Homo sapiens, UniProt P41162-2 1-143).
T7 sequence: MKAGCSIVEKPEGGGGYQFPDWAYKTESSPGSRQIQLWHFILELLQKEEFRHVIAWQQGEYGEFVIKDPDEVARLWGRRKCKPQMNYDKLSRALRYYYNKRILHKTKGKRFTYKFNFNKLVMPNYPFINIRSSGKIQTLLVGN
An outline of the steps: as §1

The target of assay [8] is ETV6 (Homo sapiens, UniProt P41212 1-452). An outline of the steps: as §1
ETV6, sequence (P41212 whole entry): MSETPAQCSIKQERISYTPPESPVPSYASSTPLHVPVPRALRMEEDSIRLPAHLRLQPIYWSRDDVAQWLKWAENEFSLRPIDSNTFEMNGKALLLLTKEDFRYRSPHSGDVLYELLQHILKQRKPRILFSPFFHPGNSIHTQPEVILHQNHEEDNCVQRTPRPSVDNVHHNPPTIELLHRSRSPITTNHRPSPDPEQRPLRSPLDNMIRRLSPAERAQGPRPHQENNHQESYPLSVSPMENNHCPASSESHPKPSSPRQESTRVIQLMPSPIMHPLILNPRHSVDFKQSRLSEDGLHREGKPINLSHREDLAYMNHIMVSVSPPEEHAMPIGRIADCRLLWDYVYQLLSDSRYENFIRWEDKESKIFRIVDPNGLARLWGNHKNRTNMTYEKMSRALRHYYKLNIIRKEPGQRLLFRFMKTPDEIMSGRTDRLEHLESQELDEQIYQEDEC

In the case of ACGATA, the binding signal in assay [1] was 1.2 fold enrichment (6-mer frequency, TF over GST control); in assay [2] it was 1.18 fold enrichment (6-mer frequency, TF over GST control); in assay [3], 1.25 fold enrichment (6-mer frequency, TF over GST control); in assay [4], 1.13 fold enrichment (6-mer frequency, TF over GST control); in assay [5], 1.22 fold enrichment (6-mer frequency, TF over GST control); in assay [6], 1.09 fold enrichment (6-mer frequency, TF over GST control). Moreover, the binding signal in assay [7] is 1.13 fold enrichment (6-mer frequency, TF over GST control); in assay [8], 1.18 fold enrichment (6-mer frequency, TF over GST control).

In the case of GATATC, the binding signal in assay [1] was 1.56 fold enrichment (6-mer frequency, TF over GST control); in assay [2] it was 1.46 fold enrichment (6-mer frequency, TF over GST control); in assay [3], 1.49 fold enrichment (6-mer frequency, TF over GST control); in assay [4], 1.92 fold enrichment (6-mer frequency, TF over GST control); in assay [5] it was 1.34 fold enrichment (6-mer frequency, TF over GST control); in assay [6], 1.74 fold enrichment (6-mer frequency, TF over GST control). The binding signal in assay [7] is 1.61 fold enrichment (6-mer frequency, TF over GST control); in assay [8], 1.51 fold enrichment (6-mer frequency, TF over GST control).

With CACCAT, the binding signal in assay [1] was 1.12 fold enrichment (6-mer frequency, TF over GST control); in assay [2], 1.16 fold enrichment (6-mer frequency, TF over GST control); in assay [3], 1.08 fold enrichment (6-mer frequency, TF over GST control); in assay [4], 1.02 fold enrichment (6-mer frequency, TF over GST control); in assay [5], 1.15 fold enrichment (6-mer frequency, TF over GST control); in assay [6] it was 1.1 fold enrichment (6-mer frequency, TF over GST control). Moreover, the binding signal was 1.05 fold enrichment (6-mer frequency, TF over GST control) in assay [7] and 1.04 fold enrichment (6-mer frequency, TF over GST control) in assay [8].

Turning to TCGATG, the binding signal is 1.08 fold enrichment (6-mer frequency, TF over GST control) in assay [1]; 1.15 fold enrichment (6-mer frequency, TF over GST control) in assay [2]; 1.03 fold enrichment (6-mer frequency, TF over GST control) in assay [3]; 1.07 fold enrichment (6-mer frequency, TF over GST control) in assay [4]; 1.17 fold enrichment (6-mer frequency, TF over GST control) in assay [5]; 1.07 fold enrichment (6-mer frequency, TF over GST control) in assay [6]. In addition, the binding signal in assay [7] is 1.1 fold enrichment (6-mer frequency, TF over GST control); in assay [8], 1.09 fold enrichment (6-mer frequency, TF over GST control).

In the case of TAGCAA, the binding signal was 1.28 fold enrichment (6-mer frequency, TF over GST control) in assay [1]; 1.22 fold enrichment (6-mer frequency, TF over GST control) in assay [2]; 1.26 fold enrichment (6-mer frequency, TF over GST control) in assay [3]; 1.23 fold enrichment (6-mer frequency, TF over GST control) in assay [4]; 1.25 fold enrichment (6-mer frequency, TF over GST control) in assay [5]; 1.23 fold enrichment (6-mer frequency, TF over GST control) in assay [6]. The binding signal in assay [7] is 1.34 fold enrichment (6-mer frequency, TF over GST control); in assay [8], 1.29 fold enrichment (6-mer frequency, TF over GST control).

Take GCTGTT: the binding signal is 1.08 fold enrichment (6-mer frequency, TF over GST control) in assay [1]; 1.1 fold enrichment (6-mer frequency, TF over GST control) in assay [2]; 1.09 fold enrichment (6-mer frequency, TF over GST control) in assay [3]; 1.08 fold enrichment (6-mer frequency, TF over GST control) in assay [4]; 1.21 fold enrichment (6-mer frequency, TF over GST control) in assay [5]; 1.04 fold enrichment (6-mer frequency, TF over GST control) in assay [6]. Further, the binding signal was 1.15 fold enrichment (6-mer frequency, TF over GST control) in assay [7] and 1.03 fold enrichment (6-mer frequency, TF over GST control) in assay [8].

As for TGTAAA, the binding signal in assay [1] was 1.23 fold enrichment (6-mer frequency, TF over GST control); in assay [2], 1.22 fold enrichment (6-mer frequency, TF over GST control); in assay [3], 1.24 fold enrichment (6-mer frequency, TF over GST control); in assay [4] it was 1.16 fold enrichment (6-mer frequency, TF over GST control); in assay [5], 1.13 fold enrichment (6-mer frequency, TF over GST control); in assay [6], 1.1 fold enrichment (6-mer frequency, TF over GST control). Moreover, the binding signal in assay [7] was 1.2 fold enrichment (6-mer frequency, TF over GST control); in assay [8] it was 1.03 fold enrichment (6-mer frequency, TF over GST control).

(Values after publication PMC7862700, “An all-to-all approach to the identification of sequence-specific readers for epigenetic DNA modifications on cytosine”.)
